Calls of active or inactive are those of the source. Unless noted, how the calls were made is not given here.

Assay [1] is described as follows: compounds binding Alexa647 anti-His antibody – biochemical, small-molecule microarray, 635 nm fluorescence, artefact control for SMM control protein annotation, primary screen (AID 1128).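 Further: score merges feature fluorescence with signal-to-noise for each printed compound spot.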 The note with it: higher = more signal.
Assay [2] has as its system Human papillomavirus type 1a E7 protein (residues 1-88). Description: HPV1a E7 small-molecule binders, primary screen, biochemical, small-molecule microarray, residues 1-88, 635 nm (AID 1129). The following applies: small-molecule microarray binding, fluorescence 635 nm; higher = more signal.
Assay [3] addresses Focal adhesion kinase 1 (Homo sapiens) (UniProt Q05397). Description: PTK2 protein binding on printed compound slides – biochemical, small-molecule microarray, 635/667 nm fluorescence, BSA, DTT, primary screen (AID 1130).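 Further: composite of spot emission at 667 nm and signal to noise over triplicate slides.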 The following applies: 635 nm fluorescence, higher = more signal.
For assay [4], the system named is Fibrinogen (Alexa647-labelled). Briefly: Alexa647-fibrinogen binding to printed small molecules – biochemical, small-molecule microarray, 635/667 nm fluorescence, artefact control for SMM control-protein annotation, profiling panel (AID 1131).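 Further: z-score merges 667 nm fluorescence with per-spot signal-to-noise over triplicate slides.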 The following applies: fibrinogen-A647 binding fluorescence, higher = more signal.
The target of assay [5] is Follistatin (Homo sapiens) (UniProt P19883). Briefly: FST protein binding to printed compounds – biochemical, small-molecule microarray, 635/667 nm fluorescence, primary screen (AID 1132). The note with it: 635 nm fluorescence, higher = more signal.
For assay [6], the target named is Fibroblast growth factor 2 (Homo sapiens) (UniProt P09038). Briefly: basic fibroblast growth factor binding to printed compounds – biochemical, small-molecule microarray, 635/667 nm fluorescence, primary screen (AID 1133). The following applies: FGF2, fluorescence 635/667, higher = more signal.
Assay [7] in a line: JC-1 mitochondrial potential readout, lung cancer cells – cell-based, A549, JC-1 fluorescence, basal, 24 h, 100 nL, profiling panel (AID 1138).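 Further: A549 lung adenocarcinoma cells under basal conditions with no added stimulus; test concentration not given here.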 The following applies: higher = more signal.
The subject of the next assay is Lefty1. Briefly: Lefty1 protein binding to printed compounds – biochemical, small-molecule microarray, 635/667 nm fluorescence, primary screen (AID 1139). The following applies: fluorescence 635/667, higher = more signal.
The subject of assay [8] is wheat germ agglutinin (Triticum aestivum), Alexa647-labelled. Description: Alexa647-WGA lectin binding to printed small molecules – biochemical, small-molecule microarray, 635/667 nm fluorescence, artefact control for SMM control-protein annotation, profiling panel (AID 1140).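 Further: score merges 667 nm feature emission with signal to noise over triplicate slides.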 The following applies: WGA-A647 binding, 635 nm fluorescence, higher = more signal.
The target in assay [9] is Luciferin 4-monooxygenase (Photinus pyralis) (UniProt P08659). Briefly: inhibition of purified Photinus pyralis luciferase – biochemical, luminescence, purified enzyme, 2006 set, primary screen (AID 1141).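 Further: cell-free assay with purified firefly luciferase at 100 ng per well in PBS; test concentration not given here.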 The following applies: purified firefly luciferase, SteadyGlo luminescence, 30 min; higher = more signal, called active from +8 up or from −8 down.
Assay [10] relates to Wnt5a (protein binding on small-molecule microarray). Description: small molecules binding Wnt5a protein – biophysical, small-molecule microarray, 635/667 nm fluorescence, primary screen (AID 1142).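 Further: fluorescence read at 667 nm with signal to noise per printed feature.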 The following applies: 635 nm fluorescence, higher = more signal.
Assay [11] can be described thus: ATP-based viability of Huh7 replicon cells – cell-based, CellTiter-Glo luminescence, basal, 48 h, cytotoxicity control for HCV replication inhibitor project, primary screen (AID 1143).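 Further: Huh7 hepatoma cells carrying a hepatitis C replication reporter with no stimulus; test concentration not given here.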 The following applies: higher = more signal, called active from +8 up or from −8 down.
Assay [12] in a line: Pseudomonas biofilm growth suppression – PAO1 strain, BacTiter-Glo luminescence, LB-PBS, primary screen (AID 1144). The note with it: P. aeruginosa PAO1 biofilm, 12 h, higher = more signal.
Assay [13] can be described thus: basal CRE-LacZ reporter activity in PC12 – cell-based, unstimulated, primary screen (AID 1145). The note with it: no forskolin, luminescence, 4.5 h, higher = more signal, called active from +8 up or from −8 down.
Assay [14] in a line: forskolin-driven CRE-LacZ activity in PC12 – cell-based, CRE-LacZ reporter, forskolin-stimulated, primary screen (AID 1146).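 Further: PC12 cells with 6xCRE LacZ reporter stimulated by forskolin 10 µM; beta-galactosidase reporter signal reflecting CREB driven transcription.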 The note with it: luminescence, 4.5 h, higher = more signal, called active from +8 up or from −8 down.
For assay [15], the target named is Streptavidin (Streptomyces avidinii) (UniProt P22629). Briefly: compounds binding control protein streptavidin – biophysical, small-molecule microarray, 635/667 nm fluorescence, artefact control for SMM compound annotation, primary screen (AID 1147).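 Further: signal reflects streptavidin binding to arrayed compounds as a control protein.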 The following applies: higher = more signal.
Assay [16] in a line: probe aInhba binding on compound microarray – biochemical, small-molecule microarray, 635/667 nm fluorescence, primary screen (AID 1148).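 Further: score merges 667nm spot fluorescence with signal-to-noise for antibody binding to printed compounds.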 The note with it: higher = more signal.
Assay [17] addresses Torsin-1A (Homo sapiens) (UniProt O14656). Description: TOR1A wild-type binding on microarray – cell lysate, small-molecule microarray, lysate, 635/667 nm, primary screen (AID 1149). The following applies: COS7 hTOR1A-WT lysate, 635 nm fluorescence, higher = more signal.
The target is the same in assay [18]. Description: torsin A mutant lysate binding on microarrays – cell lysate, small-molecule microarray, COS7 lysate, 635/667 nm fluorescence, primary screen (AID 1150).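 Further: score pools 667 nm emission and signal to noise measuring lysate protein binding.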 The following applies: COS7 hTOR1A mutant lysate, 635 nm fluorescence, higher = more signal.
Assay [19] has as its system Sonic hedgehog protein (Shh). Description: Sonic hedgehog microarray binding compounds – biochemical, small-molecule microarray, 635/667 nm fluorescence, primary screen (AID 1151).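 Further: Shh protein binding to compounds spotted on small-molecule microarray slides; score combines spot fluorescence intensity with signal-to-noise across triplicate slides.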 The following applies: 635 nm fluorescence, higher = more signal.

Streptavidin (Streptomyces avidinii), sequence (P22629 whole entry, looked up): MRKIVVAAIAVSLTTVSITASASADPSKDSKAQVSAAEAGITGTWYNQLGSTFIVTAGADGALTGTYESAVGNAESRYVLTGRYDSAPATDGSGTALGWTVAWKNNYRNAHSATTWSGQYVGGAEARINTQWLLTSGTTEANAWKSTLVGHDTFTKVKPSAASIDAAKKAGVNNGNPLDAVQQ
Luciferin 4-monooxygenase (Photinus pyralis), sequence (P08659 whole entry, looked up): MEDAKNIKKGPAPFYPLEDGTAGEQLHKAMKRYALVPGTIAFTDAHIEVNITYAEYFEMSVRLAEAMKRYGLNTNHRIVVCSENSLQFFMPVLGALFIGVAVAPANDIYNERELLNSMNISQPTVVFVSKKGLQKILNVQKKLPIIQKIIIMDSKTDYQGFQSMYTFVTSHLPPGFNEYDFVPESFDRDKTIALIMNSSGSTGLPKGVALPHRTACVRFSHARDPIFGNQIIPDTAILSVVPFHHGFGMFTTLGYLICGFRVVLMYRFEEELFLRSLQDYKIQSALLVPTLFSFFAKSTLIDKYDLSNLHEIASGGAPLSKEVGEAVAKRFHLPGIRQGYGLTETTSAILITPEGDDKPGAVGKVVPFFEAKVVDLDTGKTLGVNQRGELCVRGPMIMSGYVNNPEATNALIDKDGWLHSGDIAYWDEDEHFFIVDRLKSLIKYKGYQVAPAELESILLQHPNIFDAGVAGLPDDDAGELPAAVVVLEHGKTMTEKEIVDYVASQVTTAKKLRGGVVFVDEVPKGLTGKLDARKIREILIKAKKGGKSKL
Torsin-1A (Homo sapiens), sequence (O14656 whole entry, looked up): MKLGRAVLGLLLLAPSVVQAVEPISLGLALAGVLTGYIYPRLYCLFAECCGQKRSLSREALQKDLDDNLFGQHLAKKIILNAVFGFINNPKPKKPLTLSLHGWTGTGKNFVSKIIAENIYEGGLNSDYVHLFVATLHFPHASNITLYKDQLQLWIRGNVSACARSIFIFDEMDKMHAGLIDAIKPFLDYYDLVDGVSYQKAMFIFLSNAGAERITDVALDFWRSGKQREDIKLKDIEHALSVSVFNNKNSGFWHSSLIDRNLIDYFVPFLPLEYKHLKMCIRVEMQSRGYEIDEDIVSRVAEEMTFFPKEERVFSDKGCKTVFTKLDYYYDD
Fibroblast growth factor 2 (Homo sapiens), sequence (P09038 whole entry, looked up): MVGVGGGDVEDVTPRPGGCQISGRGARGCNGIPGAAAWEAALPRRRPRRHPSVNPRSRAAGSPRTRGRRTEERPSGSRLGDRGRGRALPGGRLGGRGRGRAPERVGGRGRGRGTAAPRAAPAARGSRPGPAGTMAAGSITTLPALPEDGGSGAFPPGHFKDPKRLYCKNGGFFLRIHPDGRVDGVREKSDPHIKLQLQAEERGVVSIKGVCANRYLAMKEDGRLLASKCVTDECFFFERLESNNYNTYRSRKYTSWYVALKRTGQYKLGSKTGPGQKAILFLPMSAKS
Follistatin (Homo sapiens), sequence (P19883 whole entry, looked up): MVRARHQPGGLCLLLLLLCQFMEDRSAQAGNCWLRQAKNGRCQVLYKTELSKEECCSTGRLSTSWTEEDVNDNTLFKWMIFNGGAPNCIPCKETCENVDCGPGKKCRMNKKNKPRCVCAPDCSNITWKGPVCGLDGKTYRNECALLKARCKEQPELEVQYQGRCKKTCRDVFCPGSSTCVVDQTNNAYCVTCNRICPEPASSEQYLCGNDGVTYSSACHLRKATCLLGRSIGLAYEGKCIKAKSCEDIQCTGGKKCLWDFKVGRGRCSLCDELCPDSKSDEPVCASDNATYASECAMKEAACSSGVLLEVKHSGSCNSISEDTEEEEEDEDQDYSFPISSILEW
Focal adhesion kinase 1 (Homo sapiens), sequence (Q05397 whole entry, looked up): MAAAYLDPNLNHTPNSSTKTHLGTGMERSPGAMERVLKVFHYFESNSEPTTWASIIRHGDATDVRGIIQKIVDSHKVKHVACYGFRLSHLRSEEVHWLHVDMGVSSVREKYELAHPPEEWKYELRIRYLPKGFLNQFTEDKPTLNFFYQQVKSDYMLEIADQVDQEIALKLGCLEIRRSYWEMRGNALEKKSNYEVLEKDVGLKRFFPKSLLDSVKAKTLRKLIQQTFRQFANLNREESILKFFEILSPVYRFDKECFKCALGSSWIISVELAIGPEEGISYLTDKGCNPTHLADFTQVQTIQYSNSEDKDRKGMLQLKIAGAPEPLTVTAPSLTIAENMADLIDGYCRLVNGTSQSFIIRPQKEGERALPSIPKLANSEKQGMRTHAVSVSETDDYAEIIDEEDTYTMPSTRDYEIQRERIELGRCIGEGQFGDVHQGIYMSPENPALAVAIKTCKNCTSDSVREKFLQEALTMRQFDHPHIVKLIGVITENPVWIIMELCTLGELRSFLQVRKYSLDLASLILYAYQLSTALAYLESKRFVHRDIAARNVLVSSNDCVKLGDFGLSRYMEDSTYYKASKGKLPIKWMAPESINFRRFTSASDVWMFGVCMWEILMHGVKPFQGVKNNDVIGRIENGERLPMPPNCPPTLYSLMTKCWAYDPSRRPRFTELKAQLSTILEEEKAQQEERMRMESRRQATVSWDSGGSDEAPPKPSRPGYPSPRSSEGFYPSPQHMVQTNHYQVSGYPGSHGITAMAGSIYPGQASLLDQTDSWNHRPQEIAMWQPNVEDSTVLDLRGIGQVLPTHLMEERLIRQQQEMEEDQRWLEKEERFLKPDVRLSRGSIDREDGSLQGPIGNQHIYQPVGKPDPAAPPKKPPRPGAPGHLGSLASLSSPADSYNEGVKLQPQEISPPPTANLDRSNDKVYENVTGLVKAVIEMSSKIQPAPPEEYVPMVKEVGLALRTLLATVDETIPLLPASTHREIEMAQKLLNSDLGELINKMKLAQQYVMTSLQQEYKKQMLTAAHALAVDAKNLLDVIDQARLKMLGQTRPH

Consider `C[N+](C)(C)CCCC[C@@H]1NC(=O)[C@@H]2C[C@H](C(=O)NCCCCCN)[C@H](c3cccc(OCCO)c3)N2C1=O`, for which the composite z-score in assay [1] worked out at 0.758; in assay [2] it was 0.935; in [3], 0.103; in [4] it was 0.978; in [5], 0.597; in [6], 0.175. Also, the composite z-score in the assay with Lefty1 is 0.161; in assay [8], 1.07; in assay [10] it was -0.0878; in assay [15] it was 1.19; in assay [16] it was -0.117; with Torsin-1A (Homo sapiens) [17], 0.345. Further, the composite z-score with Torsin-1A (Homo sapiens) [18] was -0.149; in [19] it was -0.125. Also, the z-score was 0.809 in assay [7]; -1.25 (inactive) in [9]; 0.288 (inactive) in assay [11]; -0.165 (inactive) in assay [12]; 0.7 (inactive) in assay [13]; 0.508 (inactive) in assay [14].

`C=C(CCCC)/C(=C/C[C@@H](OC(C)=O)c1ccccc1OCCO)c1cnc2ccccc2c1`: the composite z-score in [1] is 1.46; in [2] it was 0.356; in [3] it was 0.0147; in assay [4], 0.143; in assay [5], 1.31; in assay [6], 0.908. In addition, the composite z-score in the assay on Lefty1 was 0.736; in assay [8] it was 0.454; in assay [10], 0.0953; in assay [15] it was -0.0227; in [16], -0.0736; with Torsin-1A (Homo sapiens) [17] it was 1.11. For the same molecule, the composite z-score is -0.438 with Torsin-1A (Homo sapiens) [18] and 1.02 in [19]. Besides, the z-score is 0.222 in assay [7]; -0.754 (inactive) in [9]; -1.6 (inactive) in assay [11]; -0.131 (inactive) in [12]; 2.02 (inactive) in [13]; -0.185 (inactive) in [14].

With `O=C1OCCC/C=C\[C@H]2OC34C=CCN(Cc5ccccc5)C(=O)[C@H]3N(CCCCCCO)C(=O)[C@@H]4C12` (stereo not given in full), the composite z-score in assay [1] was 0.727; in assay [2] it was -0.39; in assay [3] it was 0.0123; in [4] it was -1.98; in assay [5], -1.61; in [6], -0.929. For the same molecule, the composite z-score with Lefty1 was -1.55; in assay [8], -0.513; in [10], -0.489; in [15], -0.821; in [16], -0.147; with Torsin-1A (Homo sapiens) [17], -0.309. The composite z-score is 1.9 with Torsin-1A (Homo sapiens) [18] and -0.693 in [19]. Also, the z-score in assay [7] was 1.59; in [9] it was -1.76 (inactive); in assay [11], 0.233 (inactive); in assay [12], -1.14 (inactive); in assay [13], 1.01 (inactive); in [14] it was 0.0851 (inactive).

On to `C=CCOC(=O)[C@H]1[C@@H]2C(=O)O[C@@H](c3ccccc3)[C@@H](c3ccccc3)N2[C@@H](c2ccc(OCCOC(=O)[C@H]3C[C@H]4C(=O)N[C@@H](CC(C)C)C(=O)N4[C@H]3c3ccc(O)cc3)cc2)[C@]12C(=O)Nc1ccc(I)cc12`, for which the composite z-score in [1] was 0.756; in assay [2], 0.937; in assay [3], 0.798; in assay [4], 0.839; in assay [5] it was 1.19; in assay [6] it was 1.55. In addition, the composite z-score with Lefty1 was 1.54; in [8], 0.739; in assay [10], 0.931; in assay [15], 0.335; in assay [16], -0.0695; with Torsin-1A (Homo sapiens) [17] it was 1.45. Moreover, the results for the composite z-score (in the assay with Torsin-1A (Homo sapiens) [18]; in [19]) were 1.45 and 2.31, respectively. Further, the z-score is -1.29 in [7]; -2.02 (inactive) in [9]; -0.289 (inactive) in assay [11]; -0.829 (inactive) in assay [12]; -0.122 (inactive) in [13]; 0.535 (inactive) in [14].

With `C=CCC(OC(C)=O)[C@@H]1[C@@H](N(Cc2ccc(-c3cccc(C(F)(F)F)c3)o2)C(=O)c2ccc(-c3ccccc3)cc2)c2cc(OCCCO)ccc2N1C(=O)c1ccc(-c2ccccc2)cc1` (stereo not given in full), the composite z-score is -0.674 in [1]; -0.714 in [2]; -0.045 in assay [3]; -0.557 in [4]; 0.47 in assay [5]; -0.0003 in assay [6]. Besides, the composite z-score was 0.164 in the assay with Lefty1; -0.0266 in [8]; -0.0065 in assay [10]; 0.0998 in [15]; -0.0403 in [16]; -0.0662 with Torsin-1A (Homo sapiens) [17]. Besides, the values for the composite z-score (in the assay with Torsin-1A (Homo sapiens) [18]; in assay [19]) were 0.0093 and 0.32, respectively. Moreover, the z-score in [7] was 0.872; in assay [9], -0.277 (inactive); in [11], 0.42 (inactive); in assay [12], 0.103 (inactive); in [13], 0.0176 (inactive); in assay [14], 0.262 (inactive).

These data come from PubChem BioAssay.
